Holding throughout (assay): NCI-60 one-dose screen, 48 h (100 = growth as untreated, 0 = no growth, -100 = all killed)
Holding throughout (details): 10 µM unless noted

Assay [1] relates to SK-MEL-2 melanoma.
For assay [2], the system named is EKVX NSCLC.
Assay [3] deals with SN12C renal.
The test system of assay [4] is UO-31 renal.
Assay [5] deals with TK-10 renal.
The test system of assay [6] is ACHN renal.
Assay [7] has as its system CAKI-1 renal.
Assay [8] has as its system A498 renal.
The subject of assay [9] is CCRF-CEM leukemia.
Assay [10] has as its system MOLT-4 leukemia.
The subject of assay [11] is SR leukemia.
Assay [12] deals with RPMI-8226 leukemia.
Assay [13] relates to OVCAR-8 ovarian.
In assay [14] the test system is OVCAR-5 ovarian.
The test system of assay [15] is OVCAR-4 ovarian.
In assay [16] the test system is SK-OV-3 ovarian.
The subject of assay [17] is IGROV1 ovarian.
Assay [18] has as its system OVCAR-3 ovarian.
Assay [19] relates to NCI/ADR-RES ovarian.

About 83,000 compounds went through this panel and 20% of them were active in at least one assay; those are over-represented in the sample as a whole.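 Cells were grown in 96-well plates and exposed to the test compound at a single concentration for 48 hours; results are reported as percent growth, with values below 10 considered active.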 Unmarked numbers belong to inactive results. Calls of active or inactive are those of the source.

Take `Nc1n[nH]c2ccc([C@H]3[C@@H]4C5CCC(C5)[C@@H]4c4c(ccc5[nH]ncc45)N3S(=O)(=O)C3CC3)cc12` (some centres not stated): the growth in assay [1] was 53.2%; in assay [2] it was 29.8%; in assay [3] it was 29.1%; in assay [4], 43%; in assay [5], 61.7%; in assay [6] it was 18.5%. Further, the growth in assay [7] was 26.2%; in [8] it was -29.2% (active); in assay [9], 16.2%; in assay [10], 19%; in assay [11], 11.3%; in [12], 4.56% (active). Besides, the growth is 17.4% in assay [13]; 23.4% in assay [14]; 30.3% in assay [15]; 52.7% in [16]; 18.8% in [17]; -38.8% (active) in assay [18]. Also, the growth in [19] is 0.763% (active).
As to `COc1ccc(-c2nc3cc(C(=O)NCc4ccccc4)ccc3n2C2CCCCC2)cc1`, the growth was 91.3% in assay [1]; 46.4% in assay [2]; 94.6% in assay [3]; 61.6% in [4]; 90.9% in assay [5]; 74.3% in assay [6]. The growth was 70.5% in assay [7]; 82.4% in assay [8]; 76.8% in assay [9]; 66.6% in [10]; 43.8% in assay [11]; 69.2% in [12]. Further, the growth in assay [13] is 93%; in assay [14] it was 84.9%; in assay [15] it was 80.4%; in assay [16], 102%; in assay [17], 105%; in assay [18], 85.8%. For the same molecule, the growth in assay [19] was 88.5%.
Take `O=C1C(Cl)=C(Nc2ccc(S(=O)(=O)N3CCOCC3)cc2)C(=O)c2ccccc21`: the growth is 108% in assay [1]; 53.5% in [2]; 78.4% in assay [3]; 52.8% in assay [4]; 105% in [5]; 59% in assay [6]. Further, the growth was 78.5% in [7]; 68.8% in assay [8]; 6.98% (active) in assay [9]; 5.92% (active) in assay [10]; -3.16% (active) in assay [11]; 21.2% in assay [12]. Moreover, the growth in assay [13] was 70%; in [14] it was 38.1%; in [15] it was 86%; in [16], 81.3%; in assay [17] it was 62.5%; in assay [18] it was 72.8%. The growth in [19] is 90%.
In the case of `CCN1C(=O)N(CC)C2C1NN=c1s/c(=C\c3ccccc3F)c(=O)n12` (configuration not stated), the growth was 37.2% in assay [1]; 53% in assay [2]; 23.9% in [3]; 40.4% in assay [4]; 70.3% in [5]; 27.5% in [6]. For the same molecule, the growth was 17.4% in assay [7]; 3.4% (active) in [8]; 8.85% (active) in [9]; 10.2% in assay [10]; 8.64% (active) in assay [11]; 21.4% in assay [12]. Also, the growth in [13] is -1.12% (active); in [14], 27.5%; in assay [15] it was 41.4%; in assay [16], 32.6%; in assay [17] it was 15.2%; in [18], 0.255% (active). For the same molecule, the growth in assay [19] is 6.01% (active).
Take `Cc1cc(C(=O)O)c(C)n1-c1cccc(C(=O)O)c1`: the growth in assay [1] is 18.8%; in assay [2], 98.5%; in [3], 83.7%; in assay [4], 85.5%; in assay [5], 95.8%; in assay [6], -8.94% (active). Also, the growth in [7] was 13.8%; in assay [8], 93%; in [9], 108%; in [10], 62.9%; in assay [11], 62.6%; in assay [12], 107%. Besides, the growth in assay [13] was 73.4%; in assay [14], 66.4%; in [15], 91.4%; in assay [16], 105%; in assay [17] it was 56.9%; in assay [18], 121%. In addition, in [19], the growth is 72.1%.
As to `N#CC1=C(N)Oc2c(c(=O)[nH]c3ccc(Cl)cc23)C12C(=O)c1ccccc1C2=O`, the growth in assay [1] is 115%; in assay [2] it was 95.2%; in assay [3], 94.8%; in [4], 70.2%; in assay [5], 129%; in assay [6], 95.1%. For the same molecule, the growth in [7] is 80.5%; in assay [8], 88%; in [9], 107%; in assay [10] it was 116%; in assay [11], 101%; in assay [12] it was 96.2%. In addition, the growth in [13] is 102%; in assay [14] it was 96.1%; in assay [15], 93.1%; in assay [16] it was 101%; in [17] it was 100%; in assay [18], 93.4%. The growth in assay [19] is 102%.
On to `COc1cc(OC)c(NC(=O)c2cc3ccccc3cc2O)cc1Cl`, for which the growth was 15.4% in assay [1]; 38.4% in assay [2]; 28.1% in assay [3]; -10.7% (active) in [4]; 32.8% in [5]; 22.7% in assay [6]. For the same molecule, the growth in assay [7] was 6.59% (active); in [8], 18.8%; in [9] it was 26.9%; in assay [10], 26.9%; in assay [11], 82.6%; in assay [12], 7.51% (active). Moreover, the growth is 41.5% in assay [13]; 89% in [14]; 41.4% in [15]; 71.6% in assay [16]; 1.6% (active) in assay [17]; 2.27% (active) in assay [18]. In addition, the growth in assay [19] was 14.1%.
For `O=C1/C(=C/c2cn(-c3ccccc3)nc2-c2ccccc2)SC(=S)N1C1CCCCC1`, the growth is 108% in assay [1]; 97.4% in [2]; 92.9% in assay [3]; 94.2% in assay [4]; 117% in [5]; 102% in assay [6]. Also, the growth in [7] is 85.2%; in [8], 66.9%; in assay [9] it was 107%; in [10], 108%; in assay [11], 106%; in assay [12], 114%. Besides, the growth in assay [13] was 103%; in [14] it was 108%; in assay [15], 97.6%; in assay [16] it was 108%; in assay [17], 103%; in assay [18], 117%. For the same molecule, in assay [19], the growth is 102%.

Values taken from PubChem BioAssay (NCI).
